Where a name gives a salt, the structure may show the parent alone.
Tested on: HeLa
Test: nuclear count per well, robust Z-score vs DMSO; higher = more cells (less toxicity)
Conditions: 10 µM; 6 h
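Further: Hoechst-stained nuclei counted by automated confocal imaging of four fields per well in 384-well plates, with the robust Z-score based on the per-plate DMSO median and robust SD.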

| SMILES | nuclear count per well |
| --- | --- |
| O=c1c(O)c(-c2ccc(O)c(O)c2)oc2cc(O)cc(O)c12 | -0.68 |
| CCc1nc(N)nc(N)c1-c1ccc(Cl)cc1 [Pyrimethamine] | 0.643 |
| O=C(O)CCCCCCCC(=O)O [Azelaic Acid] | 1.11 |
| Cc1cccc(Nc2ccccc2C(=O)O)c1C [Mefenamic Acid] | -0.0235 |
| CN(C)CCCN1c2ccccc2Sc2ccc(Cl)cc21 [Chlorpromazine hydrochloride] | 0.508 |
| COc1ccc(O)cc1 [Mequinol] | 0.211 |
| COC1=C2C[C@@H](C)C[C@H](OC)[C@H](O)[C@@H](C)/C=C(\C)[C@H](OC(N)=O)[C@@H](OC)/C=C\C=C(/C)C(=O)NC(=CC1=O)C2=O [Geldanamycin] | -0.101 |
| CC#C[C@]1(O)CC[C@H]2[C@@H]3CCC4=CC(=O)CCC4=C3[C@@H](c3ccc(N(C)C)cc3)C[C@@]21C [Mifepristone] | -0.723 |
| CC1=C(/C=C/C(C)=C/C=C/C(C)=C/C(=O)O)C(C)(C)CCC1 [Tretinoin] | 1.08 |
| COC(=O)c1ccc(O)cc1 [Methylparaben] | 0.306 |
| Cn1cc(C2=C(c3cn(CCCSC(=N)N)c4ccccc34)C(=O)NC2=O)c2ccccc21 [Ro 31-8220 methanesulfonate salt] | -1.75 |
| CNC(=O)[C@H]1O[C@@H](n2cnc3c(NCc4cccc(I)c4)ncnc32)[C@H](O)[C@@H]1O | -1.23 |
| CN(C)CCN(Cc1cccs1)c1ccccn1 | 1.2 |
| CO[C@H]1C[C@@H]2CC[C@@H](C)[C@@](O)(O2)C(=O)C(=O)N2CCCC[C@H]2C(=O)O[C@H]([C@H](C)C[C@@H]2CC[C@@H](OC(=O)C(C)(CO)CO)[C@H](OC)C2)CC(=O)[C@H](C)/C=C(\C)[C@@H](O)[C@@H](OC)C(=O)[C@H](C)C[C@H](C)/C=C/C=C/C=C/1C [Temsirolimus] | 0.576 |
| OCCn1cc(-c2ccc3c(c2)CC/C3=N\O)c(-c2ccncc2)n1 | -1.12 |
| CC(=O)N[C@H]1[C@H]([C@H](O)[C@H](O)CO)OC(C(=O)O)=C[C@@H]1NC(=N)N [Zanamivir] | 0.491 |
| NC(N)=Nc1nc(CSCC/C(N)=N/S(N)(=O)=O)cs1 [Famotidine] | 0.00418 |
| c1cnc2cc3c(cc2n1)[C@@H]1CNC[C@H]3C1 [Varenicline Tartrate] | 0.658 |

| SMILES | nuclear count per well |
| --- | --- |
| COC(=O)Nc1nc2cc(C(=O)c3ccccc3)ccc2[nH]1 [Mebendazole] | -3.08 |
| CCCNC(=O)NS(=O)(=O)c1ccc(Cl)cc1 [Chlorpropamide] | -0.00913 |
| Cn1c(=O)c2nc[nH]c2n(C)c1=O [Theophylline] | 0.245 |
| O=C1CCc2cc(OCCCCc3nnnn3C3CCCCC3)ccc2N1 [Cilostazol] | 0.162 |
| CCCCCCCCCCCCCCC[C@@H](O)[C@H](CO)NC(=O)CCCCCCC [C8 Dihydroceramide] | -0.198 |
| C[C@H](CCC(=O)O)[C@H]1CC[C@H]2[C@@H]3CC[C@@H]4C[C@H](O)CC[C@]4(C)[C@H]3CC[C@]12C [Lithocholic acid] | -0.455 |
| COc1ccc(-c2ccc3c(N4CCOC[C@@H]4C)nc(N4CCOC[C@@H]4C)nc3n2)cc1CO | -0.688 |
| CCCCCCCCCC(=O)OCC(CO)OC(=O)CCCCCCCCC (stereo not given) [1,2-Didecanoyl-glycerol (10:0)] | -0.111 |
| CS(=O)(=O)Nc1ccc([N+](=O)[O-])cc1Oc1ccccc1 [Nimesulide] | -0.844 |
| CN(C)CCOC(c1ccccc1)c1ccccc1 | -1.81 |
| OC[C@@H](O)[C@H](O)[C@@H](O)CO [Xylitol] | 0.858 |
| CC(=O)O[C@H]1C[C@@]2(C)[C@@H](C[C@@H](O)[C@H]3[C@@]4(C)CC[C@@H](O)[C@@H](C)[C@@H]4CC[C@@]32C)/C1=C(\CCC=C(C)C)C(=O)O [Fucidin] | 0.193 |
| O=C(/C=C/c1cccnc1)NCCCCC1CCN(C(=O)c2ccccc2)CC1 | 1.06 |
| C[C@]12CC[C@@H]3c4ccc(O)cc4CC[C@H]3[C@@H]1CC[C@@H]2O | 1.38 |
| CO/N=C(\C(=O)N[C@@H]1C(=O)N2C(C(=O)OC(C)OC(C)=O)=C(COC(N)=O)CS[C@H]12)c1ccco1 (stereo not given in full) [Cefuroxime Axetil] | -0.643 |
| CCCc1nc(C)c2c(=O)nc(-c3cc(S(=O)(=O)N4CCN(CC)CC4)ccc3OCC)[nH]n12 [Vardenafil] | -0.564 |
| Cn1c(=O)c2[nH]cnc2n(C)c1=O [Aminophylline] | -0.0199 |
